Bioassay records (PubChem)
Most compounds without a hit are left out; they make up all but 6.8% or so of the library.
HCV NS3h FP: HCV NS3 helicase inhibitors, primary screen, biochemical, fluorescence polarization, ChemBridge library | Hepatitis C virus NS3 helicase | NS3h Cy5-dT15 DNA binding | inhibition, % at 100 µM | actives 1.6% (n = 16,000);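 active = inhibition above the average over every tested compound plus 3 SD, cut at about 40% in these data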
Cy5 interf NS3h: Cy5 fluorescence quenchers or enhancers, artefact control for HCV NS3 helicase inhibitor project, biochemical, ChemBridge library, Cy5 readout; Cy5-dT15 DNA with NS3h, fluorescence interference; actives lie on both sides; signal over control mean, under 1 quenches; AID 720488, 2013; actives 6% (n = 16,000); fluorescence interference ratio at 100 µM;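 active = compound fluorescence over control fluorescence at most 0.8, a quencher, or at least a set upper limit, an enhancer; inactive = ratio between 0.8 and the set upper limit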
HCV NS3h conf: HCV NS3 helicase inhibitors, retest, confirmation, biochemical, fluorescence polarization, ChemBridge library | shares compounds with HCV NS3h FP | NS3h binding to Cy5-dT15 DNA | inhibition, % at 100 µM | actives 20% (n = 240) | AID 720485, 2013;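 active = percent inhibition of 50% or more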
SSB FP counter: E. coli SSB-DNA binding inhibitors, counter-screen for HCV NS3 helicase inhibitor project, biochemical, fluorescence polarization, selected ChemBridge compounds; shares compounds with HCV NS3h FP; E. coli SSB binding Cy5-dT15; inhibition, % at 100 µM; actives 40% (n = 240); AID 720486, 2013;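 active = inhibition of at least 50%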;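 note: displacers lower Cy5 polarization so higher inhibition means more SSB displaced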
Target sequence (P0AGE0 whole entry, looked up): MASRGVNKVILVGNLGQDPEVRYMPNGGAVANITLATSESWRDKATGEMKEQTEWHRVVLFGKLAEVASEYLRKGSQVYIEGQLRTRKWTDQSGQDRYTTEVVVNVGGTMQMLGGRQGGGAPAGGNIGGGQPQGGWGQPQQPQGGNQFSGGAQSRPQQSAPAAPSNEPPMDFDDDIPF
Cy5 SSB interf: Cy5 fluorescence interference with SSB-bound oligo, artefact control for HCV NS3 helicase inhibitor project, biochemical, E. coli SSB, selected ChemBridge compounds. shares compounds with HCV NS3h FP. Cy5-dT15/E. coli SSB fluorescence interference; actives lie on both sides. AID 720487, 2013. actives 8% (n = 240). fluorescence interference ratio at 100 µM;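 active = fluorescence interference ratio at or above 1.2, signal boosting, or at or below 0.8, signal quenching; inactive = ratio between 0.8 and 1.2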;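 note: ratio of compound well signal to mean negative control signal so 1 means no effect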
Cy5 fluor confirm: Cy5-DNA-NS3h complex fluorescence interference, confirmation, artefact control for HCV NS3 helicase inhibitor project, biochemical, ChemBridge library; shares compounds with HCV NS3h FP; Cy5-dT15 DNA/NS3h fluorescence interference counterscreen; fluorescence interference ratio at 100 µM, hits read low; actives 44% (n = 240);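 active = fluorescence interference ratio at or below 0.8 quencher or at or above a set limitenhancer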;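 note: ratio of compound fluorescence to mean of negative controls so 1 means no interference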
* marks the source's active call; other numbers are inactive results; . = no result shown.

SMILES	HCV NS3h FP	Cy5 interf NS3h	HCV NS3h conf	SSB FP counter	Cy5 SSB interf	Cy5 fluor confirm
OCC(CO)C(c1ccccc1)c1ccccc1	-5.6	0.916	.	.	.	.
CCOC(=O)N(Cc1ccccc1)C(C(=O)O)C(C(=O)O)N(Cc1ccccc1)C(=O)OCC (stereo not drawn)	0.3	0.965	.	.	.	.
N/C(=N/OC(=O)c1ccc(Br)cc1)c1ccccn1	14.7	1.02	.	.	.	.
O=C(O)CN1C(=O)/C(=C\c2cc(Br)cc(Cl)c2O)SC1=S	24.7	1.03	.	.	.	.
CCCN(CCC)C(=O)c1ccccc1NC(=O)c1ccccc1Cl	-11.5	1.01	.	.	.	.
COC(=O)c1ccc(NC(=O)C(C)N2C(=O)c3cccc4cccc(c34)C2=O)cc1 (stereo not drawn)	7.9	0.947	.	.	.	.
O=C1C(Cl)=CC(=NS(=O)(=O)c2ccc(Cl)cc2)C(Cl)=C1Cl	84.6*	0.982	55.2*	80.6*	0.769*	0.824
Cc1ccc(C(=O)Nc2ccc(S(=O)(=O)N3CCCC3)cc2)cc1	10.0	1.11	.	.	.	.
CSc1ccccc1N1C(=O)C=CC1=O	21.5	1	41.5	-1.9	0.97	0.753*
Cc1cccc(N2C(=O)NC(=O)/C(=C/c3cc(Cl)c(O)c(Cl)c3)C2=O)c1	15.6	1.04	.	.	.	.
O=C1ON=C(c2ccccc2)/C1=C\c1ccc(OCc2ccccc2)cc1	40.1	1.03	3.4	9.0	0.963	0.749*
O=C1NC(=S)N/C1=C/c1ccc(OCc2cccc(C(=O)O)c2)cc1	61.6*	1.07	20.3	28.4	0.987	0.769*
CC1=CC(c2ccccc2)n2c(nc3ccccc32)N1 (stereo not drawn)	0.4	1.05	.	.	.	.
O=C1NC(=S)N(c2ccc(Cl)cc2)C(=O)C1=Cc1ccsc1	26.1	0.891	.	.	.	.
O=C1NC(=O)C(=Cc2ccccc2OCc2ccccc2F)C(=O)N1	18.2	0.939	.	.	.	.
O=[N+]([O-])c1cccc2c1NC(c1ccccc1F)C1CC=CC21 (stereo not drawn)	6.9	0.956	.	.	.	.
Cn1c(CC(O)(c2ccccc2)c2ccccc2)nc2ccccc21	11.9	1.06	.	.	.	.
COc1ccc2oc(=O)c(C(=O)Nc3cccc(Cl)c3)cc2c1	0.0	1.03	.	.	.	.
CCC1CCCCN1C(=O)c1cnn2c(C(F)(F)F)cc(-c3ccc(C)cc3)nc12 (stereo not drawn)	16.6	1.15	.	.	.	.
CCN(CC)c1ccc(N=Cc2c(O)[nH]c(=S)[nH]c2=O)cc1	93.5*	0.734*	54.2*	69.7*	0.911	0.79*
Cc1ccc(-c2cc(-c3ccc(C)cc3O)[nH]n2)cc1	37.7	0.981	.	.	.	.
COc1ccc(N2C(=O)C3C(C2=O)C2C=CC3C23CC3)c([N+](=O)[O-])c1 (stereo not drawn)	3.9	1.1	.	.	.	.
O=C(NCCCO)c1ccccc1C(=O)c1ccccc1	2.6	0.938	.	.	.	.
CC(O)c1cccc(NC(=O)c2cnn3c2NC(c2ccco2)CC3C(F)(F)F)c1 (stereo not drawn)	17.0	0.494*	.	.	.	.
Cc1ccc([N+](=O)[O-])cc1N1C(=O)C=CC1=O	86.7*	1.08	43.6	-3.2	0.938	0.759*
SMILES	HCV NS3h FP	Cy5 interf NS3h	HCV NS3h conf	SSB FP counter	Cy5 SSB interf	Cy5 fluor confirm
O=C(NC(O)C(Cl)(Cl)Cl)c1ccc([N+](=O)[O-])cc1 (stereo not drawn)	39.2	1.04	-1.9	5.3	1.01	0.779*
O=C(CCCN1C(=O)/C(=C\c2cccs2)SC1=S)Nc1ccccc1O	8.0	0.972	.	.	.	.
Cc1ccc(C(=O)CSc2nc3ccccc3c(=O)n2-c2ccccc2)cc1	21.8	1	.	.	.	.
Cc1ccccc1N1C(=O)NC(=O)/C(=C\c2ccc(OCc3cccc(C(=O)O)c3)cc2)C1=O	42.3*	1.06	21.4	68.4*	0.912	0.803*
COc1ccc(N2C(=O)NC(=O)/C(=C\c3ccc(O)c(Cl)c3)C2=O)cc1	46.6*	1.07	15.0	12.6	0.983	0.749*
COc1cc(OC)c(OC)cc1/C=C1/C(=O)NC(=O)N(c2ccccc2)C1=O	43.5*	1.21*	3.4	6.6	1.02	1.04
Cc1ccccc1NC(=O)/C=C/c1cccc(C(F)(F)F)c1	-1.6	0.952	.	.	.	.
CCOC(=O)c1cccc(NC(=O)c2ccco2)c1	15.9	0.683*	.	.	.	.
CCN(CC)CCNC(=O)c1ccc(NC(=S)NC(=O)c2cccnc2)cc1	62.8*	0.724*	41.5	35.7	0.774*	0.811
Cc1ccc(NC(=O)C(=O)NCCN2CCN(C(=O)c3ccco3)CC2)cc1	-2.8	1.03	.	.	.	.
COc1ccc(OCC(=O)Nc2ccc(I)cc2Cl)cc1	3.3	0.928	.	.	.	.
CC1CCN(Cc2c(O)ccc3c4c(c(=O)oc23)CCC4)CC1	-0.6	1.1	.	.	.	.
COc1ccc(C(=O)/C=C/NCc2ccccc2)cc1OC	2.8	0.946	.	.	.	.
CCc1cc(=O)oc2cc(C)cc(OC(C)=O)c12	1.2	1.06	.	.	.	.
Cc1ccc(NC(=O)C(=O)NCCN2CCOCC2)c(C)c1	9.4	0.949	.	.	.	.
CCN(CC)c1ccc(/C=C2\C(=O)NC(=O)N(Cc3ccccc3)C2=O)c(OC)c1	79.2*	3.01*	36.2	47.8	2.15*	1.75*
O=C(Nc1ccc(Cl)cc1)Oc1ccccc1[N+](=O)[O-]	9.7	0.91	.	.	.	.
O=C(O/N=C(\c1ccncc1)c1ccc([N+](=O)[O-])cc1)c1ccccc1F	11.5	0.988	.	.	.	.
S=c1[nH]nc(-c2ccc(Cl)cc2)n1Cc1ccccc1	3.5	1	.	.	.	.
O=C1NC(=Nc2ccc(O)cc2)S/C1=C\c1ccccc1	45.9*	1.15	11.8	11.4	0.942	0.976
Cc1ccc(OCCOc2ccc(Cl)cc2/C=C2/SC(=S)N(C)C2=O)cc1	45.8*	0.914	1.3	10.2	1.06	0.8*
CC(/C=C1\SC(=S)N(C(C(=O)O)c2ccccc2)C1=O)=C\c1ccccc1 (stereo not drawn)	24.2	0.938	4.4	5.3	0.974	0.686*
COc1ccccc1/C=C1\C(=O)NC(=S)N(c2ccc(Br)cc2)C1=O	2.6	1.05	.	.	.	.
COc1cccc(C(=O)N2N=C(c3cccc(Br)c3)CC2(O)C(F)(F)F)c1 (stereo not drawn)	8.7	1	.	.	.	.
O=C1NC(=S)N(c2ccc(Cl)cc2)C(=O)/C1=C\c1ccc(-c2cccc(C(=O)O)c2)o1	71.8*	1.01	57.3*	97.6*	0.924	0.905
COC(=O)C(CC(C(=O)OC)C(=O)OC)C(=O)OC	-1.6	1.02	.	.	.	.
CCn1nnnc1-c1ccc(OC)c(S(=O)(=O)Nc2ccccc2OC)c1	7.0	0.955	.	.	.	.
